Compound activity: PubChem BioAssay, National Center for Advancing Translational Sciences (NCATS)
SNCA viab count – cell viability loss counter-screen; HEK-293-SNCA-luc viability, GF-AFC fluorescence, 24 h; Potency, µM (top dose mostly 57.1 µM), most hits filed as cytotoxic; 0.12% of 150,000 active; further: nearly all actives have a fitted effect of over 30% in size
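Cytotoxicity counterscreen: after 24 h compound treatment of genome-edited SNCA-luciferase HEK-293 cells, live-cell protease substrate GF-AFC read by fluorescence after 30 min; activity scaled between DMSO (0%) and medium-only (-100%), curves Hill-fitted.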
SNCA expr inhib – inhibitors of alpha-synuclein (SNCA) gene expression; HEK-293 SNCA-luciferase knock-in, luminescence, 24 h; Potency, µM (top dose mostly 57.2 µM), hits mostly inhibitors; 0.17% of 140,000 active; AID 1671194; further: nearly all actives have a fitted effect of over 45% in size
KDM5B inh – inhibitors of human KDM5B histone demethylase; Q9UGL1; KDM5B demethylase, FDH-coupled NADH fluorescence (FDH is formaldehyde dehydrogenase); Potency, µM (doses to about 57.7 µM), actives largely listed as inhibitors; 2.6% of 220,000 active; further: nearly all actives have a fitted effect of over 70% in size
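Compound dilutions met 200 nM (final) KDM5BΔAP for 10 min at room temperature before substrate addition. The substrate mix held 12.5 µM H3K4me3 with cofactors 25 µM α-ketoglutarate and 50 µM Fe²⁺. NADH signal gain over 30 min defined activity.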
IP6K1 inhibitor – blocks human inositol hexakisphosphate kinase 1; 0.81% of 140,000 active; activity change, % (series mostly up to about 58 µM); IP6K1 kinase, ADP-Glo luminescence, 2 h; stronger effect = lower value; Q92551; AID 1645851; in the data active means activity change below about -25%
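ADP-Glo luminescence measures ADP made by human IP6K1 during a 2 h RT reaction with ATP/IP6 (mix at 1.3 mM/130 uM); top library doses 57.5 and 19.1 uM final.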
Numbers stand for hits; - = inactive; ? = inconclusive; . = not tested or not shown; [ ] = dose if it differs, or a comment. A selection: hits, their analogues and other compounds. The true share with any hit is near 2.9%. Unless noted, the call rests on the fitted dose curve; in most records, active means well fitted curve in the direction sought with a large enough effect; inconclusive means small, poorly fitted or top-dose-only effect, or another doubt; inactive means no such curve, though single readings can be large; an effect the other way counts as inactive or inconclusive.

SMILES | SNCA viab count | SNCA expr inhib | KDM5B inh | IP6K1 inhibitor
Cn1nc(C(=O)N2CCOCC2)cc1C(=O)Nc1cc(F)ccc1F | . | . | - | .
Cc1nn(-c2ccc(F)cc2)c(C)c1CNC(=O)C1NCCc2[nH]cnc21 (centres undefined) | - | - | 13µM | -
C[C@]12CC[C@H](O)CC1=CCC[C@@H]2OC(=O)NCc1ccccc1 | . | . | . | -
O=C(CCC1CCCC1)NCc1nnc2cc(-c3nc(C4CC4)no3)ccn12 | - | - | 11.2µM | -
CC1=C(C(=O)OC2CCCCCC2)C(c2c(Cl)cccc2Cl)CC(=O)N1 (centres undefined) | - | ? | - | -
COCCNc1ncc(-c2ccc(OC)c(OC)c2)c2c1OCC2 | - | - | 35.5µM | -
Cn1cc(S(=O)(=O)N2CCC(C(=O)Nc3cccc(F)c3)CC2)cc1C(N)=O | . | . | - | .
Cc1nnsc1C(=O)N[C@H]1CCN2C(=O)N(c3ccc(F)c(Cl)c3)C(=O)[C@@H]2C1 | - | - | - | -
Cc1nc2ncccn2c1C(=O)N1CCC(c2[nH]ncc2-c2ccccc2)CC1 | - | - | 28.2µM | -
COc1ncc(-c2cc(C(=O)NCc3c(C)cc(C)[nH]c3=O)c3c(c2)N(C(C)C)CCO3)cn1 | - | - | - | -
N[C@H]1CN(c2cncc(C(=O)N3CCCCC3)n2)C[C@@H]1C1CC1 | - | - | 28µM | -
O=C(c1ccc(Cl)cc1)N1CC2(CCN(CC3CCCC3)C2)OCc2ccccc21 (centres undefined) | - | - | - | -
CN(Cc1cccnc1)c1ccc2ncc(Nc3cccc(N[S+](C)(=O)[O-])c3)n2n1 | - | - | 18µM | -
CCOC(=O)CN1CCCC1c1ccc(C(=O)NCCn2ccnc2)s1 (centres undefined) | - | - | 28.2µM | -
CC1(CNc2ccccc2)COc2ccc(C(=O)NCCc3ccccn3)cc2N1 (centres undefined) | - | - | 22µM | -
Cc1c(Cl)cccc1NC(=O)c1cc(=O)[nH]c2ccc(S(=O)(=O)N3CCOCC3)cc12 | . | . | - | .
COc1ccccc1CC(=O)N[C@@H]1CN(c2ncccn2)C[C@H]1CN(C)C | - | - | 22µM | -
COc1ccc(-c2ccc3nnc(CNC(=O)COc4ccc(F)cc4)n3n2)cc1 | - | - | 28µM | -
C#CCNC(=O)c1cc(-c2ccc([S+](C)(=O)[O-])cc2)nc2c1cnn2C | - | - | 32µM | -
CSc1ccc(-c2cccc(CN3CCC(N[S+](=O)([O-])c4cccc(C(F)(F)F)c4)CC3)c2)cc1 | . | . | . | -
COc1cc(C(=O)NC2CCN(C)CC2)ccc1Nc1ncc2c(n1)N(C1CCCC1)CCC(=O)N2C(C)C | - | - | . | .
CN(CCC(O)c1ccccc1)C(=O)c1ccc2oc(-c3cccc(F)c3)nc2c1 (centres undefined) | - | - | 22µM | -
CN1CCCC1CCNc1nccc(-c2cnn(-c3ccccc3F)c2)n1 (centres undefined) | - | - | 28µM | -
CCc1noc(-c2cccn3c(CNC(=O)COc4ccccc4)nnc23)n1 | - | ? | 32µM | -
CC1OC2OC3C(OCC(O)C3O)OC(=O)C34CCC(C)(C)CC3C3=CCC5C6(C)CC(O)C(OC7OC(CO)C(O)C(O)C7OC7OCC(OC(=O)CC(C)(O)CC(=O)OC1C(OC1OCC(O)C(O)C1O)C2O)C(O)C7O)C(C)(CO)C6CCC5(C)C3(C)CC4O (centres undefined) | 5.2µM | . | . | -
SMILES | SNCA viab count | SNCA expr inhib | KDM5B inh | IP6K1 inhibitor
COc1cccc(CN2Cc3nc(N(C)c4ccccc4)ccc3OCC2=O)c1 | - | - | 32µM | -
Cc1ccc2c(n1)OC(COc1ccccc1)CN(Cc1ccccc1)C2=O (centres undefined) | . | . | . | -
O=C(NCc1ccccc1Cl)C1CCCN(Cc2cccc(-c3ccsc3)c2)C1 (centres undefined) | . | . | . | -
COc1cccc(-c2ccc(C(=O)NCCN[S+](=O)([O-])c3c(C)noc3C)cc2)c1 | . | . | . | -
Cc1cccc(CN2CCCn3nc(C)c(-c4ccccc4-c4ccccc4)c32)n1 | ? | 4.5µM | ? | -
CC(=O)N1CCCC(c2nnc3n2CCNC3)C1 (centres undefined) | - | - | 79µM | -
CN(C)c1ccc2ncc(Nc3ccc(Cl)cn3)n2n1 | - | - | 35µM | -
C/C=C/C=C/C(=O)Nc1sccc1C#N | . | . | - | .
Cc1nn(-c2ccccc2)c2c1C(C(C)C)N(C1CCCN(C(=O)Cc3cccc(Cl)c3)C1)C2=O (centres undefined) | . | . | . | -
Cc1ccccc1CC1(CO)CCCN(c2ccc(-c3nccn3C)nn2)C1 (centres undefined) | ? | ? | ? | -
Cc1c(-c2ccccc2F)[nH]c2ccc(CNS(=O)(=O)C3CC3)cc12 | - | - | 28µM | -
COc1ccccc1C(=O)N1CCn2c(nn(-c3ccc(C(F)(F)F)cc3)c2=O)C1 | - | ? | 79.4µM | -
O=C(c1cccs1)N1CCC(O)(c2ccccc2)[C@H](N2CCCC2)C1 (some centres undefined) | - | - | ? | -
COc1nccnc1NC1CCN(C(=O)c2cccc(C)c2)CC1 | - | - | 31.6µM | -
COc1ccc2cc(C(=O)N3CCC4(CC3)CC(C(=O)N3CCOCC3)N(C)C4)[nH]c2c1 (centres undefined) | - | - | 25µM | -
Cc1cn2nc(-c3nc(C4CCCN(C(=O)c5sccc5C)C4)no3)cc2c(=O)[nH]1 (centres undefined) | - | - | 25.1µM | -
O=C(NC1CC(c2nnc(CO)n2C2CC2)C1)c1ccc(F)cc1Cl (centres undefined) | - | - | - | -
CN1CCN(c2cc(=O)c3ccnc(Nc4ccccn4)c3o2)CC1 | - | - | ? | -
O=C(Nc1cccc(F)c1)C1(CCO)CCN(c2ncccn2)C1 (centres undefined) | - | - | 28µM | -
CCN(CC)C(=O)c1cc2c(s1)CCC(C(=O)N1CCN(c3ccccc3)CC1)C2 (centres undefined) | - | - | - | -
COc1cc2ncnc(Nc3cccc(O)c3)c2cc1OC | - | . | . | -
O=C(Cc1c[nH]c2ncc(-c3ccccc3)cc12)NCCc1ccccc1 | - | - | - | -
COc1cc(-c2onc(C)c2C(=O)NCCSC)cc(OC)c1OC | - | - | 32µM | -
CN(Cc1cc(C2CC2)n[nH]1)c1cc(C2CC(N)C2)nc(N)n1 (centres undefined) | - | - | ? | -
CCN(C(=O)c1ccc2[nH]c(C)c(C)c2c1)C1CCS(=O)(=O)C1 (centres undefined) | . | . | - | .
SMILES | SNCA viab count | SNCA expr inhib | KDM5B inh | IP6K1 inhibitor
Cn1ccnc1SCC(=O)Nc1sc2c(c1C#N)CCC(C(C)(C)C)C2 (centres undefined) | . | . | - | .
CC1(CCCCc2ccccc2)COc2ccc(C(=O)NCCc3cnc[nH]3)cc2N1 (centres undefined) | - | - | 31.6µM | -
c1cn(-c2ccc(-c3cscn3)cc2)c(-c2cc3n(n2)CCCNC3)n1 | - | - | - | -
Cc1ccc(Cl)cc1NC(=O)CSCc1cnn(-c2ccccc2)c1-n1cccc1 | - | ? | - | -
NC(=O)c1cccc(-c2ccc3c(n2)CN(Cc2ccc(F)cc2)C(=O)CO3)c1 | ? | ? | 35µM | -
CC1(C(=O)NCc2ccncc2)CCCc2cnc(NCc3ccccc3)nc21 (centres undefined) | - | - | 35.5µM | -
COc1cc(NC(=O)C(=O)NC(C)CCc2ccccc2)ccc1N1CCCCS1(=O)=O (centres undefined) | . | . | - | .
CC(Sc1n[nH]c(=O)n1CCc1ccccc1)C(=O)c1cccc(Cl)c1 (centres undefined) | . | . | - | .
